Rows were chosen to be rich in hits. Some 1.6% of all compounds tested hit in one or more screens of this group.
GRK2 inh = blocks RNA aptamer binding to human GRK2; P25098; bead flow cytometry, FAM-aptamer displacement from GRK2; inhibition of aptamer binding, % at 10 µM; actives 0.59% (n = 330,000);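 active = inhibition of aptamer binding above 40%, roughly 3 SD of noise, on plates passing a quality check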;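 note: median bead fluorescence of bound FAM aptamer so fluorescent compounds give negative values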
VLA-4 inh = inhibition in a human VLA-4 binding assay; P13612; inhibition, % (about 7 µM as worked out from the volumes in the protocol); AID 2557; VLA-4 expressing cells, ligand binding flow cytometry; actives 0.2% (n = 330,000); in the data active = inhibition above about 50%
JMJD2C inh = blocks human GASC-1 demethylase activity; Q9H3R0; GST-JMJD2C(1-420) H3K9me3 demethylation, DELFIA europium; inhibition, % at 2.35 µM; actives 0.069% (n = 330,000);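 active = more than half of a compound's replicate wells show inhibition beyond 50%, single wells judged on their own value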;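 note: signal counts dimethyl H3K9 product captured on neutravidin plate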
PREPL inh = inhibits the human prolyl oligopeptidase-like enzyme. inhibition, % at 5.96 µM. Q4J6C6. AID 2751. actives 0.68% (n = 320,000). recombinant PREPL, fluorescence polarization activity-based probe
Target sequence (Q4J6C6 whole entry, looked up): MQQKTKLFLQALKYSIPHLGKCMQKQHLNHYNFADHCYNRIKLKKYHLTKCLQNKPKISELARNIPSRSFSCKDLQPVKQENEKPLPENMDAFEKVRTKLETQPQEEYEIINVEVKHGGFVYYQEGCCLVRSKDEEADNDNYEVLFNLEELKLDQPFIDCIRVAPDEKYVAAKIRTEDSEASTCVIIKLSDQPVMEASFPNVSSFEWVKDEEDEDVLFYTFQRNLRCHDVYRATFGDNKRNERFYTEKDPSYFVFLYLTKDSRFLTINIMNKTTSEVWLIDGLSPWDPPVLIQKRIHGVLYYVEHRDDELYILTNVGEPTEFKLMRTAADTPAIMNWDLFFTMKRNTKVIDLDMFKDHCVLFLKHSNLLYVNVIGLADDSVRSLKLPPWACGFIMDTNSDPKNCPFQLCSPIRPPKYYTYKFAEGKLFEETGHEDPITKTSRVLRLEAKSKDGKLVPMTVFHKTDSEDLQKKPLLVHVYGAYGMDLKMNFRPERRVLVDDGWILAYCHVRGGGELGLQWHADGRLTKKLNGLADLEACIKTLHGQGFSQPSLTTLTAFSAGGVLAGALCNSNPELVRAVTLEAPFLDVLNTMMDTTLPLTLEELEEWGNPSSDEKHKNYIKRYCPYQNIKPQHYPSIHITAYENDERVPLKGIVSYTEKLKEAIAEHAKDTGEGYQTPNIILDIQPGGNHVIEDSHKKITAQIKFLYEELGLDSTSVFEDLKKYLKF
DSG3 Ab inh = blocks pemphigus antibody binding to human desmoglein-3; DSG3-coupled beads, scFv-anti-DSG3-GFP binding, flow cytometry; active compounds read low; AID 588358; actives 0.48% (n = 310,000); P32926; binding (percent of control), % at 10 µM;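 active = binding more than 3 SD below its plate's average and above zero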;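 note: hits lower antibody fragment binding to DSG3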
PREPL inh cf = confirmation of human PREPL enzyme inhibitors. shares compounds with PREPL inh. inhibition, % at 5.96 µM. actives 67% (n = 2,000). recombinant PREPL, fluorescence polarization activity probe. AID 2803
GRK2 CP1 = human GRK2 inhibition confirmation, cherry pick 1; shares compounds with GRK2 inh; bead-bound GRK2, FAM-aptamer displacement, flow cytometry; aptamer displacement, % at 10 µM; actives 4% (n = 2,000); AID 504451;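 active = aptamer displacement above 40%, near three times the noise of non-fluorescent compounds, on plates passing quality checks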;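 note: negative values mostly reflect intrinsic compound fluorescence rather than true enhancement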
Aptamer quench = counter-screen for GRK2 aptamer inhibitors: fluorescent aptamer quenchers | shares compounds with GRK2 inh | 110 tested, under 10 active | Fluorescent RNA aptamer beads, quenching, flow cytometry; active compounds read high | fluorescence change (kMESF span), kMESF (no concentration beside the values);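 active = compounds whose bead fluorescence drops by more than 37 kMESF across the dose range, marking them as dye quenchers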
Aptamer quench SP = aptamer fluorescence quenching in GRK2 counter-screen; Carboxyfluorescein RNA aptamer on beads, flow cytometry quenching; active compounds read low; fluorescence response (% of DMSO), % at 10 µM; 2,000 tested, under 10 active; shares compounds with GRK2 inh; AID 504580;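 active = compounds that quench the bead-bound fluorescent RNA probe, cutting fluorescence to under half of the solvent control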;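 note: counterscreen run without GRK2 so only probe quenching by compound is measured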
GRK2 CP2 = confirmation of human GRK2 inhibitors binding RNA aptamer site. shares compounds with GRK2 inh. bead-bound GRK2, FAM-aptamer displacement, flow cytometry. inhibition of aptamer binding, % at 10 µM. 360 tested, under 10 active. AID 504782;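 active = inhibition of aptamer binding above 40%, about triple the noise seen with nonglowing compounds, on plates passing quality control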;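 note: negative values mostly come from compounds that fluoresce themselves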
FAM quench CP2 = quenches fluorescent RNA aptamer, GRK2 hit artifact; fluorescence response vs DMSO, % at 10 µM; shares compounds with GRK2 inh; carboxyfluorescein RNA aptamer beads, flow cytometry quenching; active compounds read low; 360 tested, under 10 active;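 active = response vs DMSO under 50%, meaning signal dropped by over half, treated as fluorescence quencher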;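 note: labelled aptamer on streptavidin beads without GRK2 as a quench counter-screen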
A number is an active result; – = inactive; · = no result given. Cut-off read from the data, not from the text of the source, unless noted: active = inhibition above about 43%; inactive = the rest.

SMILES | GRK2 inh | VLA-4 inh | JMJD2C inh | PREPL inh | DSG3 Ab inh | PREPL inh cf | GRK2 CP1 | Aptamer quench SP | others
Cc1cc(=O)oc2cc(NC(=O)c3ccc(OC(F)F)cc3)ccc12 | – | – | – | – | – | · | · | ·
O=C(c1ccco1)N1CCN(Cc2ccc(F)cc2)CC1 | – | – | – | – | – | · | · | ·
COc1ccc(N2CCc3c(C)nc4c(OC)cc(OC)cc4c32)cc1 | – | – | – | 52 | · | 49 | · | ·
CCN1/C(=C/c2ccc3cc(C)ccc3[n+]2CC)Sc2ccccc21 | 55 | · | – | 65 | – | 57 | – | –
O=c1c2c3c(sc2nc(NCCO)n1CCc1ccccc1)CCCCC3 | 90 | – | – | 164 | – | – | – | –
COc1ccccc1CN1CC(C(=O)N(C)Cc2[nH]c3ccccc3c2C)CCC1=O (stereo not drawn) | – | – | – | – | – | · | · | ·
COC(=O)c1ccc(NC(=O)CSc2nn3c(=O)c(C)nnc3s2)cc1 | – | – | – | – | · | · | · | ·
COc1ccc(NC(=O)c2ccc(-c3ccc(-c4noc(C)n4)cc3C)cc2)cc1N1CCN(C)CC1 | – | – | · | 76 | – | 60 | – | –
O=C(NN=Cc1c(O)ccc2ccccc12)c1ccc2c(c1)OCO2 | – | – | – | – | · | · | · | ·
Cc1cc(Br)ccc1NC(=O)C1C2CCC(O2)C1C(=O)O (stereo not drawn) | – | – | – | – | – | · | · | ·
CCC(C)Nc1nc(SC(C(C)=O)C(C)=O)nc(N(C)C)n1 (stereo not drawn) | – | – | – | – | – | · | · | ·
CN(C(=O)CN1C(=O)S/C(=C\c2ccccc2)C1=O)C1CCS(=O)(=O)C1 (stereo not drawn) | – | – | – | – | – | · | · | ·
O=c1c(O)cccc2cc(O)c(O)c(O)c12 | 100 | – | 87 | 63 | 33 | – | – | –
CC(C)Oc1cccc(C(=O)C2CCCN(Cc3cnc(N4CCOCC4)s3)C2)c1 (stereo not drawn) | 53.0 | – | – | – | – | · | – | –
COc1ccccc1C(=O)Nc1c2c(nn1-c1ccc(Cl)cc1)CS(=O)(=O)C2 | 44.0 | – | – | – | – | · | · | · | GRK2 CP2=–;FAM quench CP2=–
COc1cccc(N=C2CC(C)(C)CC(=O)/C2=C(/O)c2ccccc2)c1 | 95.0 | – | – | – | – | · | – | –
Cc1ccc(/C=C/C(=O)NCc2ccc(S(N)(=O)=O)cc2)o1 | · | · | – | · | – | · | · | ·
Cc1ccc(S(=O)(=O)c2nnn(-c3cccc(F)c3)c2N)cc1 | – | – | – | – | – | · | · | ·
COc1cccc(/C=C/C(=O)OCC(=O)NC2CCCCCC2)c1 | · | · | · | · | – | · | · | ·
O=C(NCCc1c[nH]c2ccccc12)C(=O)NCC(c1ccco1)N1CCN(c2ccccc2)CC1 (stereo not drawn) | – | – | – | 46 | · | – | · | ·
O=[N+]([O-])c1cc(C(F)(F)F)ccc1Sc1ccc2ccccc2n1 | – | – | – | – | – | · | – | –
N=C1/C(=C\c2ccc(OC(=O)c3ccccc3)cc2)C(=O)N=C2SC(N3CCOCC3)=NN12 | – | – | – | 61 | – | – | · | ·
CC(C)C[C@@H](CO)N1CCN(Cc2cccc(C#N)c2)CCC1=O | – | – | – | – | – | · | · | ·
O=C(Cn1nc(CNc2ccc(Br)cc2)[n+]2c1CCCCC2)c1ccc([N+](=O)[O-])cc1 | 86 | – | – | 62 | – | 44 | – | –
COC(=O)c1[nH]c2ccc(C)cc2c1NC(=O)CN1CCCc2ccccc21 | 89 | – | – | 49 | – | 48 | – | –
SMILES | GRK2 inh | VLA-4 inh | JMJD2C inh | PREPL inh | DSG3 Ab inh | PREPL inh cf | GRK2 CP1 | Aptamer quench SP | others
CC1CC(C)CN(S(=O)(=O)c2ccc(C(=O)N3CCN(c4ccccc4)CC3)cc2)C1 (stereo not drawn) | – | – | – | – | – | · | – | –
O=C(O)C1Nc2c(O)cc(Cl)c([N+](=O)[O-])c2C2C=CCC12 (stereo not drawn) | 69 | – | – | 94 | 66 | – | 68 | – | Aptamer quench=–
O=C(Nc1ccc2nc3n(c(=O)c2c1)CCCCC3)C(=O)N1CCN(c2ccc(F)cc2)CC1 | – | – | – | – | – | · | · | ·
O=C(COC(=O)c1ncc(Cl)c(Cl)c1Cl)NC(=O)NCc1ccccc1 | – | – | – | – | – | · | · | ·
COc1ccccc1-[n+]1c(C)cc(/C=C2\Sc3ccccc3N2C)cc1C | 68 | – | – | 64 | – | 71 | 62 | – | Aptamer quench=–
Oc1nc(Nc2ccccc2)sc1/C=C1\C=Nc2ccccc21 | 45 | – | – | 59 | – | 63 | – | –
Clc1ccc(OCc2nc(-c3ccncc3)no2)cc1 | – | – | – | – | – | · | · | ·
COc1cc(CNCc2cccs2)ccc1OCc1ccccc1 | – | – | – | – | – | · | – | –
CCOC(=O)c1sc(NCc2ccco2)c(-c2nc3ccccc3s2)c1N | 68 | – | – | 45 | – | 46 | 70 | – | Aptamer quench=–
CCCCN1C(C(=O)Nc2ncccn2)=C(O)c2ccccc2S1(=O)=O | – | – | – | – | – | · | – | –
Cn1cccc1C(=O)NC(=O)COC(=O)c1ccc(O)cc1 | – | – | – | – | – | · | · | ·
C#CCOCCOCCOCCNc1nc(N2CCN(C(=O)[C@H](Cc3cc4ccccc4[nH]3)n3cc([C@@H](N)CC(C)C)nn3)CC2)nc(N2CCN(C(=O)[C@H](Cc3cc4ccccc4[nH]3)n3cc([C@@H](N)CC(C)C)nn3)CC2)n1 | 70 | – | – | 69 | – | 56 | – | –
COC(=O)c1cc(OC)c(OC)cc1NC(=O)Nc1ccccc1F | – | – | – | – | – | · | · | ·
NCCCC[C@@H]1NC(=O)c2cc([N+](=O)[O-])cc(I)c2SC[C@@H](C(N)=O)NC(=O)[C@H](Cc2ccc(O)cc2)NC1=O | 69 | – | – | 54 | – | 49 | – | –
COc1ccc(NC(=O)CCCCCN2C(=O)[C@@H]3Cc4ccccc4CN3C2=O)cc1Cl | – | – | – | – | – | · | – | –
Cc1cc(C(=O)N2CCN(c3ncccn3)CC2)sc1-c1ccccc1 | – | – | – | – | – | · | · | ·
CC(Sc1nnc2n1CCCCC2)C(=O)Nc1ccc(S(N)(=O)=O)cc1 (stereo not drawn) | · | · | · | · | – | · | · | ·
